# In PubChem BioAssay (NCI):
# About 83,000 compounds went through this panel and 20% of them were active in at least one assay; those are over-represented in the sample as a whole.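 Results are percent growth after 48 hours of single-concentration exposure. 100 means growth as in untreated cells, lower positive values show inhibition; negative values down to -100 show cell death.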 Active and inactive are the calls of the source. Rule for the calls: active = growth percent below 10; inactive = the rest.
# Test system: ACHN renal
# Assay: NCI-60 one-dose screen, 48 h (100 = growth as untreated, 0 = no growth, -100 = all killed)
# Settings: 10 µM unless noted
row,Structure (SMILES),growth
1,C#CCNC(=O)c1cccc2c1cc(C)n2-c1nc2c(c(NCc3ccccc3)n1)CCCC2,3.27% (active)
2,COc1ccccc1NC(=O)C1CC(c2ccc(F)cc2)=NO1 (configuration not stated),107% (inactive)
3,O=C1Nc2cc(-c3ccc(NC(=O)c4ccccc4)cc3)ccc2/C1=C/c1ccc[nH]1,95.8% (inactive)
4,C=CC(=O)N[C@@H](/C=C/C(=O)OCC)Cc1ccc(-c2cc(Cl)cc(Cl)c2)cc1,26.7% (inactive)
5,Cc1ccc(NC(=O)c2cc(-c3nc4ccccc4s3)c(=O)n(NS(=O)(=O)c3ccc(Cl)cc3)c2N)cc1,108% (inactive)
6,O=C1Nc2cc(-c3ccc(NC(=O)C4CC4)cc3)ccc2/C1=C/c1ccc[nH]1,106% (inactive)
7,O=S(=O)(NCCNc1nccc(-c2c(-c3cccc(F)c3)nc3sccn23)n1)c1ccccc1,26% (inactive)
8,O=C(NCCNc1nccc(-c2c(-c3cccc(F)c3)nc3sccn23)n1)c1ccc(Cl)cc1,34.2% (inactive)
9,COc1cc2oc(-c3cccc(C(=O)Nc4ccc(Cl)cc4)c3)cc(=O)c2c(O)c1OC,33.4% (inactive)
10,O=C1OC(Cc2ccccc2)C1c1ccccc1 (configuration not stated),104% (inactive)
11,CC(=O)Nc1ccc(-n2cnc3cc(-c4ccc(OCCN5CCCCC5)cc4)ccc32)cc1,76.8% (inactive)
12,O=C(N/N=C/c1ccc(Oc2ccccc2)cc1)c1cnn2c1NC(c1ccccc1)C2 (configuration not stated),35.2% (inactive)
13,CCN(CC)CC[n+]1cc2cc(OC)c(OC)cc2c2ccc3cc4c(cc3c21)OCO4,8.72% (active)
14,O=Cc1cc2ccccc2nc1Oc1ccc(C(F)(F)F)cc1,87.7% (inactive)
15,Cc1cc2nc3c4cc(C=O)ccc4n(CCN(C)C)c3nc2cc1C,-15% (active)
16,N#Cc1cccc(-c2ccc3c(c2)NC(=O)/C3=C\c2ccc[nH]2)c1,57.8% (inactive)
17,CCc1c(Cl)nc(N)nc1Nc1ccc(C)c(C)c1,99.7% (inactive)
18,COc1cc(NC(C)CCCNC(=O)CCC(=O)NCCCNCCCCCCCCCCNCCCNC(=O)CCC(=O)NCCCC(C)Nc2cc(OC)cc3cccnc23)c2ncccc2c1 (configuration not stated),96.7% [8 µM] (inactive)
19,Cc1ccccc1NS(=O)(=O)c1cccc(C(=O)Nc2ccc(Br)cc2)c1,47% [25 µM] (inactive)
20,COc1cc(/C=C\C(=O)O)ccc1OCc1ccccc1,102% (inactive)
21,CCCCCCCCOc1ccc(/C=N/Nc2cc(C)nc3ccc(Br)cc23)cc1,52.1% (inactive)
22,S=c1cc(S)c2cc(Br)ccc2[nH]1,90.4% (inactive)
23,CCOC(=O)CSc1nc2ccccc2c(=O)n1Cc1ccc(S(N)(=O)=O)cc1,102% (inactive)
24,C=C1C(=O)O[C@H]2[C@H]1CC/C(COC(=O)NCc1c[nH]c3ccc(Cl)cc13)=C\CC[C@@]1(C)O[C@@H]21,-98% (active)

# Test system: CAKI-1 renal
# Assay: as above
# Settings: 10 µM unless noted
row,Structure (SMILES),growth
1,COc1ccc(C/C(=C(\C)c2ccc(OCCN3CCCC3)cc2)c2ccc(OCCN3CCCC3)cc2)cc1,80.7% (inactive)
2,CCOC(=O)Oc1c(OC)cc(C(=O)c2ccc(OC)c(O)c2OC)cc1OC,32% (inactive)
3,CCCCOc1ccc(/C(C)=N/Nc2cc(C)nc3ccc(Br)cc23)cc1,82.9% (inactive)
4,O=[N+]([O-])c1cc(Br)c2cccc3c2c1CC3,95.3% (inactive)
5,CC(Oc1ccc(C(=O)O)cc1C(F)(F)F)c1ccc(Oc2ccccc2)cn1 (configuration not stated),95.9% (inactive)
6,CCN1CCN(CCNc2nccc(-c3c(-c4cccc(OC)c4)nc4occn34)n2)S1(=O)=O,78.1% (inactive)
7,Cn1c2ccccc2c2c3c(c4c5ccccc5n(C)c4c21)C(=O)OC3,82.6% (inactive)
8,COc1cc2c(cc1OC)C(=O)/C(=C/c1cc(C)c(O)c(C)c1)S2,43.9% (inactive)
9,O=C(/C=C/c1ccc(F)cc1)c1ccc(NC(=O)N2CCN(c3cc4c(cc3F)c(=O)c(C(=O)O)cn4C3CC3)CC2)cc1,95.2% (inactive)
10,O=C1c2ccc3c4c(ccc(c24)C(=O)N1CCCNCc1ccccc1Cl)C(=O)N(CCCNCc1ccccc1Cl)C3=O,-12.6% (active)
11,Cc1cccc(NC(=O)Nc2ccc(-n3cnc4cc(-c5ccc(O)cc5)ccc43)cc2)c1,35% (inactive)
12,c1ccc(-c2cn3c(ccc4ccccc43)n2)cc1,38.6% (inactive)
13,COc1cc2oc(-c3cccc(C(=O)Nc4ccccc4)c3)cc(=O)c2c(O)c1OC,48.9% (inactive)
14,Cc1ccc(/C=N/NC(=O)CSc2nc3ccccc3c(=O)n2Cc2ccc(S(N)(=O)=O)cc2)cc1,64% (inactive)
15,C#CCNC(=O)c1cccc2c1cc(C)n2-c1nc2c(c(NCc3ccccc3)n1)CCCC2,3.06% (active)
16,COc1ccccc1NC(=O)C1CC(c2ccc(F)cc2)=NO1 (configuration not stated),95.3% (inactive)
17,O=C1Nc2cc(-c3ccc(NC(=O)c4ccccc4)cc3)ccc2/C1=C/c1ccc[nH]1,100% (inactive)
18,C=CC(=O)N[C@@H](/C=C/C(=O)OCC)Cc1ccc(-c2cc(Cl)cc(Cl)c2)cc1,35.9% (inactive)
19,Cc1ccc(NC(=O)c2cc(-c3nc4ccccc4s3)c(=O)n(NS(=O)(=O)c3ccc(Cl)cc3)c2N)cc1,85.1% (inactive)

row,Structure (SMILES),growth
1,O=C1Nc2cc(-c3ccc(NC(=O)C4CC4)cc3)ccc2/C1=C/c1ccc[nH]1,102% (inactive)
2,O=S(=O)(NCCNc1nccc(-c2c(-c3cccc(F)c3)nc3sccn23)n1)c1ccccc1,39.1% (inactive)
3,O=C(NCCNc1nccc(-c2c(-c3cccc(F)c3)nc3sccn23)n1)c1ccc(Cl)cc1,41.5% (inactive)
4,COc1cc2oc(-c3cccc(C(=O)Nc4ccc(Cl)cc4)c3)cc(=O)c2c(O)c1OC,55% (inactive)
5,O=C1OC(Cc2ccccc2)C1c1ccccc1 (configuration not stated),97% (inactive)
6,CC(=O)Nc1ccc(-n2cnc3cc(-c4ccc(OCCN5CCCCC5)cc4)ccc32)cc1,84.2% (inactive)
7,O=C(N/N=C/c1ccc(Oc2ccccc2)cc1)c1cnn2c1NC(c1ccccc1)C2 (configuration not stated),33.6% (inactive)
8,CCN(CC)CC[n+]1cc2cc(OC)c(OC)cc2c2ccc3cc4c(cc3c21)OCO4,26.5% (inactive)
9,O=Cc1cc2ccccc2nc1Oc1ccc(C(F)(F)F)cc1,63.4% (inactive)
10,Cc1cc2nc3c4cc(C=O)ccc4n(CCN(C)C)c3nc2cc1C,3.46% (active)
11,N#Cc1cccc(-c2ccc3c(c2)NC(=O)/C3=C\c2ccc[nH]2)c1,51.8% (inactive)
12,CCc1c(Cl)nc(N)nc1Nc1ccc(C)c(C)c1,86.5% (inactive)
13,COc1cc(NC(C)CCCNC(=O)CCC(=O)NCCCNCCCCCCCCCCNCCCNC(=O)CCC(=O)NCCCC(C)Nc2cc(OC)cc3cccnc23)c2ncccc2c1 (configuration not stated),97.3% [8 µM] (inactive)
14,Cc1ccccc1NS(=O)(=O)c1cccc(C(=O)Nc2ccc(Br)cc2)c1,26.2% [25 µM] (inactive)
15,COc1cc(/C=C\C(=O)O)ccc1OCc1ccccc1,99.4% (inactive)
16,CCCCCCCCOc1ccc(/C=N/Nc2cc(C)nc3ccc(Br)cc23)cc1,84.1% (inactive)
17,S=c1cc(S)c2cc(Br)ccc2[nH]1,101% (inactive)
18,CCOC(=O)CSc1nc2ccccc2c(=O)n1Cc1ccc(S(N)(=O)=O)cc1,91.3% (inactive)
19,C=C1C(=O)O[C@H]2[C@H]1CC/C(COC(=O)NCc1c[nH]c3ccc(Cl)cc13)=C\CC[C@@]1(C)O[C@@H]21,-96.4% (active)
